HepG2 viability: kills HepG2 cells in TGF-b inhibitor counter-screen; HepG2 CAGA-GFP viability, ATP luminescence, 18 h; 0.76% of 410,000 active; AID 588856; Potency, µM (top dose mostly 46.1 µM), for inactives: top-dose activity change, negative = cytotoxicity, usual class: cytotoxic
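HepG2 CAGA-GFP cells (1000/well, DMEM with 1% FBS) received compound, then TGF-beta at 500 pg/mL final, and were incubated 18 hours at 37 degrees C. Viability was read by CellTiter-Glo luminescence. Media-only wells were set as complete cell-killing and DMSO as no toxicity.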
TGFb SMAD3 inh: TGF-b pathway inhibition; HepG2 CAGA-GFP TGF-b/SMAD3 reporter, GFP fluorescence, 18 h; TGF-beta stimulated, 500 pg/mL final; AID 588855; 1.2% of 410,000 active; Potency, µM (highest dose often 46.1 µM), inactives show at the highest dose activity, negative = inhibition, usual class: inhibitors; further: on the % scale 0 is the no-effect control and ±100 the full control effect; nearly all actives have a fitted effect of over 65% in size
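HEPG2 CAGA-GFP reporter cells (1000/well, DMEM with 1% FBS) received compounds, then recombinant TGF-beta at 500 pg/mL final for 18 hours at 37 degrees C. Per-cell GFP summed per well was normalised to unstimulated and stimulated DMSO controls before curve fitting.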
S2 tox: reduces viability in counter-screen for ATXN expression inhibitors. 0.49% of 400,000 active. Potency, µM (highest dose often 56.7 µM), most hits filed as cytotoxic. AID 651635. S2 cells (HEK-293 line with an ATXN2-luciferase reporter) viability, CellTiter-Fluor protease fluorescence, 24 h; further: nearly all actives have a fitted effect of over 40% in size
HTT aggregate: inhibitors of mutant huntingtin aggregate formation in PC12 cells; PC12 HttQ103-GFP aggregates, Acumen cytometry, 40 h; Potency, µM (highest dose often 46.1 µM), for inactives: at the top dose activity change, negative = inhibition, actives largely listed as inhibitors; 1.1% of 220,000 active; further: on the % scale 0 is the no-effect control and ±100 the full control effect; nearly all actives have a fitted effect of over 60% in size
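Inducible Q103 Huntingtin exon 1–GFP PC12 line, 1500 cells/well in phenol red free DMEM with 5% equine and 5% calf serum. Tebufenozide 100 nM induced expression; compounds titrated; aggregates quantified by cytometry.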
ATXN2 expr inh: inhibitors of ATXN2 expression; Potency, µM (titrated, usually from 57 µM), for inactives: at the top dose activity change, negative = inhibition, hits mostly inhibitors; 0.72% of 360,000 active; HEK-293 ATXN2-luciferase reporter, luminescence, 24 h; AID 1745845; further: on the % scale 0 is the no-effect control and ±100 the full control effect; nearly all actives have a fitted effect of over 55% in size
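ATXN2-luciferase reporter cells (luciferase flanked by upstream and downstream ATXN2 gene portions) were treated 24 h at 37 °C with compounds at up to 57 uM. SteadyGlo luminescence gave expression; GF-AFC fluorescence gave viability.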
HTT cytoprotect: cytoprotection in Huntington HTT-Q103 PC12 cell model | PC12 HTT-Q103 induced, cytoprotection, ATP luminescence, 40 h | Potency, µM (series often up to 56.4 µM), inactives show cytoprotection (ATP increase), hits mostly activators | 0.14% of 230,000 active; further: % of control where 0% means no effect; nearly all actives have a fitted effect of over 45% in size
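Rat PC12, Q103 Htt exon1-GFP fusion, ecdysone promoter; tebufenozide inducer 100 nM final; compound titration; qHTS, 1500 cells/well; ATPlite luminescent read.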
Active calls of the source: *; ! = not confirmed by another sample; [ ] = dose if it differs, or a comment. Compounds with a hit are over-represented: about 2.8% of the library has one in this group of screens. The call rests on the fitted dose curve; in most records, active means well fitted curve in the direction sought with a large enough effect; inconclusive means small, poorly fitted or top-dose-only effect, or another doubt; inactive means no such curve, though single readings can be large; an effect the other way counts as inactive or inconclusive. Potency means the concentration at half of the fitted maximal effect.

Cc1cc(=O)c2c(O)c3c(O)cc(=O)c4c3c3c(cc(O)c1c23)C(C)(C)C=4O was read as S2 tox inactive, HTT aggregate 3.2µM*, ATXN2 expr inh 27µM*! and HTT cytoprotect -253%.
`CCCNC(=O)C1(C)CCN(CCC(=O)c2ccc(Br)cc2)C1` (stereo not drawn) gave HepG2 viability -82%, TGFb SMAD3 inh inconclusive, S2 tox inactive and ATXN2 expr inh -12%.
For O=[N+]([O-])c1cccc(S(=O)(=O)N2CCN(c3nc(-c4cccs4)nc4ccccc34)CC2)c1 the results were HepG2 viability 11% and TGFb SMAD3 inh 4%.
For CC(=O)Cc1cc(O)c2ccccc2c1OC(=O)c1ccccc1 the results were HepG2 viability 20µM*, TGFb SMAD3 inh inconclusive, HTT aggregate 2%[9.22 µM], ATXN2 expr inh -16% and HTT cytoprotect -198%.
Cc1cc(C(=O)CSc2ncnc3ccccc23)c(C)n1C1CC1 was read as HepG2 viability -1%, TGFb SMAD3 inh -4%, S2 tox inactive and ATXN2 expr inh 15%.
Screening Cc1csc(C(C)N(C)C(=O)c2cc(NC(=O)C3CCC3)c3c(c2)nc(-c2ccncc2)n3C)n1 (stereo not drawn) returned S2 tox inactive.
`CCN=c1scc(-c2cccs2)n1/N=C/c1cc(OC)ccc1O` gave HepG2 viability -43%, TGFb SMAD3 inh 13µM*, S2 tox inactive, HTT aggregate -21%, ATXN2 expr inh 24% and HTT cytoprotect -17%[10 µM].
Screening Cc1ccc(C(=O)NCCc2nnc3n2CCN(Cc2cc(C)cc(C)c2)CC3)cc1 returned S2 tox inactive.
For OC[C@@H]1O[C@@H](n2cnc3c(N[C@@H]4C[C@@H]5CC[C@H]4C5)ncnc32)[C@@H](O)[C@H]1O the results were HTT cytoprotect -16%[1.9 µM].
C#CCOCCOCCOCCNc1nc(N2CCN(C(=O)CCCCCCCCCCNC(=O)[C@H](CCCCN)n3cc(C)nn3)CC2)nc(N2CCN(C(=O)CCCCCCCCCCNC(=O)[C@H](CCCCN)n3cc(CCCC(=O)O)nn3)CC2)n1 was read as HepG2 viability 8%, TGFb SMAD3 inh inconclusive, S2 tox inactive and ATXN2 expr inh 7%.
For Cc1cccc(-c2nc(SCC(=O)Nc3ccc4c(c3)OCO4)c(-c3ccccc3)[nH]2)c1 the results were HepG2 viability -22%, TGFb SMAD3 inh 13µM*, S2 tox inconclusive and ATXN2 expr inh inconclusive.
For COc1cccc(NC(=O)Cn2c(CCC(=O)O)ccc2-c2ccc(C)cc2)c1 the results were HepG2 viability 16µM*, TGFb SMAD3 inh inconclusive, S2 tox inactive, HTT aggregate 3% and HTT cytoprotect -1%.
`CCN1CCN(Cc2ccc(NC(=O)c3cc(NC(=O)c4cc5cccc(OC)c5o4)cc(OC)c3)cc2C(F)(F)F)CC1` gave HepG2 viability 18µM*!, TGFb SMAD3 inh inconclusive, S2 tox 16µM*, HTT aggregate 31%[9.22 µM], ATXN2 expr inh 8.9µM*! and HTT cytoprotect -4%[10 µM].
Screening O=C(CCSCc1cnn(-c2ccccc2)c1-n1cccc1)NCc1ccc(Cl)cc1 returned HepG2 viability -27% and TGFb SMAD3 inh 16µM*.

Screening results deposited in PubChem by National Center for Advancing Translational Sciences (NCATS).
